Records with an inconclusive call do not appear. Where a call stands in place of a potency, no number is given. Unmarked numbers belong to inactive results. Calls of active or inactive are those of the source. Unless noted, calls follow the shape of the full dose curve.
What was measured:
[1] = qHTS assay to identify small molecule antagonists of the vitamin D receptor (VDR) signaling pathway - cell viability counter screen (AID 743225; active = well fitted curve in the direction sought with a large enough effect in the repeat runs; an effect the other way counts as inactive or inconclusive; also: nearly all actives have a fitted effect of over 50% in size)
Summary of the method: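 Same-well multiplex: following 16 h treatment of HEK 293T cells carrying a UAS-driven beta-lactamase reporter with compound and agonist (3 nM final), and a 2 h FRET substrate step, CellTiter-Glo was added and luminescence read after 30 min.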

[2] = qHTS assay to identify small molecule agonists of the NFkB signaling pathway - cell viability counter screen (AID 1159515); also: series mostly up to about 61 µM; nearly all actives have a fitted effect of over 55% in size
Summary of the method: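 Parallel cytotoxicity counter screen in ME-180 cells carrying an NFkB-response-element beta-lactamase reporter, 2,000 cells/well. Compound exposure lasted 5 hr at 37 C, 5% CO2. Cell viability was quantified by CellTiter-Glo luminescence.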

[3] = qHTS assay to identify small molecule agonists of the endoplasmic reticulum stress response signaling pathway (AID 1159516; active = well fitted activation curve with a large enough effect in the signal ratio in the repeat runs, not every such curve was filed as active; the % refers to the signal ratio)
Summary of the method: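 Using a HeLa line with an ESRE-driven beta-lactamase gene, agonist activity was measured by FRET substrate fluorescence (460 and 530 nm emission) after cells were treated with compounds for 5 hr at 37 C and 5% CO2.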

[4] = qHTS assay to identify small molecule agonists of the endoplasmic reticulum stress response signaling pathway - cell viability counter screen (AID 1159517);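 also: HeLa cells carrying an ER stress response element beta-lactamase reporter; series mostly up to about 61 µM; nearly all actives have a fitted effect of over 50% in size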
Summary of the method: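 Cytotoxicity of test compounds toward ESRE-bla HeLa cells was assessed after 5 hr exposure. The luminescent CellTiter-Glo signal was measured 30 min after reagent addition.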

[5] = qHTS assay to identify small molecule antagonists of the retinoid-related orphan receptor gamma (ROR-gamma) signaling pathway - cell viability counter screen (AID 1159520; active = well fitted curve in the direction sought with a large enough effect in the repeat runs; an effect the other way counts as inactive or inconclusive; also: nearly all actives have a fitted effect of over 50% in size)
Summary of the method: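 Tet-on ROR gamma CHO cells (1,000/well) were plated 4 hr, given compounds in DMSO for 2 hr at 37 C, then induced with 1 uM final doxycycline for 16 hr. Viability was read as ATP by CellTiter-Glo luminescence after 30 min.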

[6] = biological target: Nuclear receptor ROR-gamma (Homo sapiens) (UniProt P51449); test: qHTS assay to identify small molecule antagonists of the retinoid-related orphan receptor gamma (ROR-gamma) signaling pathway (AID 1159521; active = well fitted curve in the direction sought with a large enough effect in the repeat runs; an effect the other way counts as inactive or inconclusive;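 also: CHO cells with doxycycline inducible ROR-gamma driving an RORE luciferase reporter; top concentration of the series differs between compounds; nearly all actives have a fitted effect of over 50% in size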)
Summary of the method: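 Inducible-expression reporter assay: doxycycline (1 uM final) switched on RORγ in CHO cells bearing a ROR response element-luciferase construct, with test compounds present from 2 h beforehand. Decreased luminescence after 16 h defined antagonist activity.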

[7] = qHTS assay to identify small molecule agonists of the AP-1 signaling pathway - cell viability counter screen (AID 1159525); also: nearly all actives have a fitted effect of over 55% in size
Summary of the method: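 Each titration point was normalised to DMSO and tetra n-octyl ammonium bromide controls. The read was Cell Titer Glo luminescence after 30 min at RT, following 5 h compound exposure of ME-180 AP-1-bla cells at 37 °C.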

[8] = qHTS assay to identify small molecule agonists of the AP-1 signaling pathway (AID 1159526)
[9] = biological target: Retinoic acid receptor RXR-alpha (Homo sapiens) (UniProt P19793); test: qHTS assay to identify small molecule agonists of the RXR signaling pathway (AID 1159527); also: nearly all actives have a fitted effect of over 35% in size
Summary of the method: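 Compounds in DMSO were added to RXR-alpha-UAS-bla HEK 293T cells kept in 2% charcoal-stripped serum, and incubated 16 hr at 37 C with 5% CO2. Reporter signal came from a 2 hr B/G FRET substrate step.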

[10] = qHTS assay to identify small molecule agonists of the RXR signaling pathway - cell viability counter screen (AID 1159529; active = well fitted curve in the direction sought with a large enough effect in the repeat runs; an effect the other way counts as inactive or inconclusive; also: nearly all actives have a fitted effect of over 50% in size; also: potency is read from the fitted curve at half-maximal effect; as to activity change, negative = cytotoxicity: series mostly up to about 77 µM)
Summary of the method: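 Counter screen: CellTiter-Glo luminescence. Cells: RXR-alpha-UAS-bla HEK 293T. Medium: 2% charcoal-stripped FBS. Treatment: 16 h, 37 C. Reagent incubation: 30 min, RT.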

Chain of Retinoic acid receptor RXR-alpha (Homo sapiens) (P19793 whole entry, looked up): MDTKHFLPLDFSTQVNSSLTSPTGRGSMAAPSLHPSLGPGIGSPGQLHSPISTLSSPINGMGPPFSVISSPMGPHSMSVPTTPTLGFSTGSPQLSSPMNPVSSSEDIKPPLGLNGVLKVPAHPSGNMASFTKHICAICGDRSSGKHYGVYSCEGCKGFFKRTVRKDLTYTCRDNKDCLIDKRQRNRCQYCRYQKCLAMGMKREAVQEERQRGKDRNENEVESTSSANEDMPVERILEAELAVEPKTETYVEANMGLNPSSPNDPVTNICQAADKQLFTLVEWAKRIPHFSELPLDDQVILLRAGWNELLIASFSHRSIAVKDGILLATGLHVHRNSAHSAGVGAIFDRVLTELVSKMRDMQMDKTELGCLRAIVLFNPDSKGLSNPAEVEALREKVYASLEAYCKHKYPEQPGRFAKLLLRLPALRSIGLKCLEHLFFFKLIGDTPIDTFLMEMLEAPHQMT

SMILES	outcome [1]	outcome [2]	Potency [3]	outcome [4]	outcome [5]	outcome [6]	outcome [7]	Potency [8]	Potency [9]	Potency [10]	activity, negative = cytotoxic [2]	activation [3]	activity change, negative = cytotoxicity [4]	activity, negative = cytotoxicity [5]	activity change, negative = inhibition [6]	viability change, negative = cytotoxic [7]	activation [8]	activation [9]	activity change, negative = cytotoxicity [10]
CCNC(=O)C(C)OC(=O)Nc1ccccc1 (stereo not drawn)	inactive	inactive	inactive	inactive	inactive	inactive	inactive	inactive	inactive	inactive									
N=C(N)N1CCc2ccccc2C1											6.23% [at 6.95 µM]	1.42% [at 6.95 µM]	3.62% [at 6.95 µM]	7.51% [at 8.39 µM]	-0.777% [at 8.39 µM]	6.37% [at 6.97 µM]	-0.863% [at 6.97 µM]	5.64% [at 6.98 µM]	2.64% [at 6.97 µM]
C/C(Cl)=C/CCl	inactive	inactive	inactive	inactive	inactive	inactive	inactive	inactive	inactive	inactive									
Cc1cc2c(cc1CC(=O)c1sccc1S(=O)(=O)Nc1onc(C)c1Cl)OCO2	inactive	inactive	inactive	inactive	inactive	inactive	inactive	inactive	inactive	inactive									
CC(C)(C)OC(=O)c1ccccc1C(=O)O	inactive	inactive	inactive	inactive	inactive	inactive	inactive	inactive	inactive	inactive									
CCCCN(CCCC)CCCCCCN(CCCC)CCCC	inactive	inactive	inactive	inactive	inactive	inactive	inactive	inactive	inactive	inactive									
Clc1cc(Cl)c(Cl)c(Cl)c1Cl	inactive	inactive	inactive	inactive	inactive	inactive	inactive	inactive	inactive	inactive									
N[C@H]1C(O)O[C@H](CO)[C@@H](O)[C@@H]1O (stereo partly drawn)	inactive	inactive	inactive	inactive	inactive	inactive	inactive	inactive	inactive	inactive									
C/C(=N\O)c1ccc(OCC(=O)N2CCCCC2)cc1	inactive	inactive	inactive	inactive	inactive	inactive	inactive	inactive	inactive	inactive									
CCOC(=O)CC(C(C)=O)C(C)=O	inactive	inactive	inactive	inactive	inactive	inactive	inactive	inactive	inactive	inactive									
CC(C)=CCC/C(C)=C\C#N	inactive	inactive	inactive	inactive	inactive	inactive	inactive	inactive	inactive	inactive									
C[C@]12C=CC(=O)C=C1[C@@H](F)C[C@@H]1[C@@H]2[C@@H](O)C[C@@]2(C)[C@H]1CC[C@]2(O)C(=O)CO	inactive	inactive	inactive	inactive	inactive	inactive	inactive	inactive	inactive	inactive									
Cc1ccc(O)c([N+](=O)[O-])c1	inactive	inactive	inactive	inactive	inactive	inactive	inactive	inactive	inactive	24.8 µM (active)									
COC(=O)c1c(C)cc(O)c(C)c1O	inactive	inactive	inactive	inactive	inactive	inactive	inactive	inactive	inactive	inactive									
CN1C(CCl)Nc2cc(Cl)c(S(N)(=O)=O)cc2S1(=O)=O (stereo not drawn)	inactive	inactive	inactive	inactive	inactive	inactive	inactive	inactive	inactive	inactive									
COc1cnc(NS(=O)(=O)c2ccc(N)cc2)nc1	inactive	inactive	inactive	inactive	inactive	inactive	inactive	inactive	inactive	inactive									
CCCOc1ccc(C(=O)OCCN(CC)CC)cc1N	inactive	inactive	inactive	inactive	inactive	inactive	inactive	inactive	inactive	inactive									
Cc1nc2ccc(Cl)cc2[nH]1		inactive	inactive	inactive	inactive	inactive	inactive	inactive	inactive	inactive									
CC(C)(C)C(=O)NCCCC(=O)O	inactive	inactive	inactive	inactive	inactive	inactive	inactive	inactive	inactive	inactive									
CNCCc1ccccn1	inactive	inactive	inactive	inactive	inactive	inactive	inactive	inactive	inactive	inactive									
CCC(C)c1nccnc1OC (stereo not drawn)	inactive	inactive	inactive	inactive	inactive	inactive	inactive	inactive	inactive	inactive									

Source: PubChem BioAssay (Tox21)
